Only a selection was taken, and hits are over-represented in it overall.
ST2 inh – inhibitors of human ST2 (IL1RL1) binding to IL-33, primary screen, biochemical, AlphaLISA; AlphaLISA ST2-Fc/biotin-IL-33 interaction, 1 h; AID 1259354, 2018; inhibition, % for hits at 17 µM; hit rate 2.3% among 78,000; in the data active = inhibition above about 30%
Target sequence (Q01638 whole entry, looked up): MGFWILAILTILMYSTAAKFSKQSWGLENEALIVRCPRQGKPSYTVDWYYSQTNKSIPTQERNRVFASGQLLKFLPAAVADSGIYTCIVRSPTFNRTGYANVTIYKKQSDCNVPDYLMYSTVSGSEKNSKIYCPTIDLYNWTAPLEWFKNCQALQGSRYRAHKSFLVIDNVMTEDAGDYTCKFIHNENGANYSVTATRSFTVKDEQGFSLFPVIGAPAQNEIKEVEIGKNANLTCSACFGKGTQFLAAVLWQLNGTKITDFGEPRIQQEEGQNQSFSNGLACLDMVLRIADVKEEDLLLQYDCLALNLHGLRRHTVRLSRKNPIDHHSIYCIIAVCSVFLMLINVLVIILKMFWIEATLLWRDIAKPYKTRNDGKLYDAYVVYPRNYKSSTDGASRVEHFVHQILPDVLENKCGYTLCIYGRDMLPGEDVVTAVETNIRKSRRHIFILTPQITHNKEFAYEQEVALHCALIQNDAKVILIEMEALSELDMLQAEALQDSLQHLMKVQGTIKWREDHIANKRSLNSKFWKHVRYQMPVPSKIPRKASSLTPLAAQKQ
The depositor's hits bear a star; i = inactive; ! = a repeat was not active.

SMILES | ST2 inh
CC(=O)Nc1ccccc1NC(=O)CCC1CCCCC1 | i
CCCNS(=O)(=O)c1ccc(OC)c(OC)c1 | i
O=c1[nH]c(SCCc2ccccc2)nc2ccccc12 | i
CC(C)Oc1ccc(C(=O)Nc2ccccc2Cl)cc1 | i
CCCn1cnc2c1CN(C(=O)c1ccc(OC)cc1)[C@H](C(=O)OC)C2 | i
CN1CCN(C(=O)c2ccc3oc(Cc4ccccc4)nc3c2)CC1c1ccccc1 (stereo not given) | i
CN(C)CCNC(=O)C[C@@H]1O[C@H](CNS(=O)(=O)c2ccccc2)[C@@H](O)[C@H]1O | i
CCSCCOC(=O)C1=C(C)NC2=C(C(=O)CCC2)C1c1cccc(Br)c1 (stereo not given) | i
O=C(NCC1(O)CCCNCC1)c1ccccc1-c1ccccc1 (stereo not given) | i
CCCCOC(=O)Nc1ccc(OC)cc1[N+](=O)[O-] | 47%*
NS(=O)(=O)c1ccc(CCNC(=O)c2ccc(NC(=O)N3CCCCc4ccccc43)cc2)cc1 | i
O=C(Nc1ccc([N+](=O)[O-])cc1)c1cc(I)ccc1Cl | i
COc1cc(C2C(C#N)=C(N)OC3=C2C(=O)CC(c2ccccc2)C3)cc(OC)c1OC (stereo not given) | i
Cc1ccc(OCC(O)CNC(C)(C)C)cc1C (stereo not given) | i
CNC(=O)C(C)N(C)Cc1ccccc1OC(F)F (stereo not given) | i
Cc1ccccc1NC(=O)CC(=O)N1C[C@H](OC(C)C)[C@@H](O)C1 | i
Oc1oc(-c2ccc(Br)cc2)nc1C=Nc1ccc(Br)cn1 | i
COCCNC(=O)Cc1c(C(=O)O)[nH]c2ccc(Cl)cc12 | i
O=C(O)CCC(=O)Nc1ccc(I)cc1 | i
CCC(C)OC(=O)C1=C(C)NC2=C(C(=O)C(C(=O)OC)C(C)C2)C1c1ccc(OC)c(O)c1 (stereo not given) | i
O=C(O)c1cccc(NC(=O)C(c2ccccc2)c2ccccc2)c1 | i
O=C(N[C@H]1C[C@H]2C(=O)NC[C@@H](CCC(=O)N3CCN(c4ccccc4)CC3)N2C1)c1cccs1 | i
CC(=O)Nc1nc(C)c(-c2nc3ccc([N+](=O)[O-])cc3[nH]2)s1 | i
CCCN(Cc1ccc(OC)cc1)C(=O)Cc1nc(C)sc1C | i
COc1ccc(-c2nc(S(=O)(=O)c3ccc(Cl)cc3)c(NCc3ccco3)o2)cc1 | i
SMILES | ST2 inh
CC(C)c1cc(NCc2cccnc2N2CCCC(O)C2)nc(C(F)(F)F)n1 (stereo not given) | i
CCN1C(=O)c2ccc(Br)cc2C1=O | i
Cc1cccc(NC(c2cccc(C)n2)c2ccc3ccc(C)nc3c2O)n1 (stereo not given) | i
Cc1cn(-c2ccccc2)[nH]c1=O | i
OCCNc1ncnc2ccc(-c3cccc4c3CCNC4)cc12 | i
COc1ccc(C2=NN(S(=O)(=O)c3ccc(C)cc3)C(c3ccc(F)cc3)C2)cc1OC (stereo not given) | i
Cc1cc2ncn(C(=O)C(Cl)Cl)c2cc1C | i
CCCc1ccc(Oc2cn[nH]c2-c2ccc(O)c(C)c2O)cc1 | i
Cc1ccc2nc(-c3cc(N=Cc4cccc([N+](=O)[O-])c4)ccc3O)[nH]c2c1 | 43%*
CC1(C)CC(=O)C2=C(C1)Nc1nc(SCc3ccccc3)nn1C2c1cccc(O)c1 (stereo not given) | i
O=[N+]([O-])c1ccc(S(=O)(=O)Nc2ccccc2)cc1 | i
COc1ccc2oc(=Nc3ccc(-c4ccccc4)cc3)c(C(N)=O)cc2c1 | i
CCN(C(=O)c1cc2cc3ccc(OC)cc3nc2s1)c1cc(OC)ccc1OC | 31%*
O=c1oc(-c2ccccc2Cl)nc2ccc(Br)cc12 | i
CN1C[C@@H](NC(=O)c2ccc(C(C)(C)C)cc2)C[C@H]1c1nc(-c2ccc3c(c2)OCO3)no1 | 64%*
N#Cc1c(-n2ncnc2-c2ccc3c(c2)OCO3)sc2c1CCCCC2 | 35%*!
Cc1ccc(S(=O)(=O)N2CCN(c3ccccc3)CC2)cc1[N+](=O)[O-] | 40%*
Oc1oc(-c2ccccc2)nc1C=Nc1ccc(Br)cn1 | i
C=CCC(=O)N(CC=C)Cc1ccc(SC)cc1 | i
Cc1ccc(CN2CCCN(S(=O)(=O)c3ccc(Br)s3)CC2)cc1 | 35%*
CCOc1ccc(CN2CCN(C/C=C/c3ccccc3OC)CC2CCO)cc1 (stereo not given) | i
CC(=O)Nc1ccc2cccc(O)c2n1 | i
COc1cc(C(Nc2cccc(C)n2)c2ccc3ccc(C)nc3c2O)ccc1O (stereo not given) | i
N#Cc1c(N)nc2c(c1-c1ccccc1Cl)CCCCC2 | i
COc1cc(OC)c(C2SCCN2S(=O)(=O)c2cccc(C)c2)cc1OC (stereo not given) | i
SMILES | ST2 inh
COc1ccc(C)cc1S(=O)(=O)n1nnc2cc(Cl)ccc21 | i
O=[N+]([O-])c1ccc2nc(-c3ccco3)c(-c3ccco3)nc2c1 | 36%*
CCc1ocnc1C(=O)N1CCOc2c(O)cc(-c3cccc(Cl)c3)cc2C1 | i
O=C(c1ccc(F)cc1)N1CCN(S(=O)(=O)c2cc3c4c(c2)CCN4C(=O)CC3)CC1 | i
CN=C(N)NCCCCC/C=C(/C)CC(C)C1OC(=O)C(C)C(O)/C=C/C(C)C(O)CC(O)C(C)C(O)CCC(C)C(O)CC2(O)OC(CC(OC(=O)CC(=O)O)CC(O)CC(O)C(C)C(O)/C(C)=C/CCC1C)CC(O)C2O (stereo not given) | i
O=C(c1cncc(N2[C@H]3CCNC[C@@H]2CC3)n1)N1CCCCC1 | i
NC(=O)C(=O)NC1CCCN(Cc2ccc(F)cc2)C1 (stereo not given) | i
CCOC(=O)c1nn(CCc2ccc(OC)cc2)c2c1CN(C(=O)c1cc(C)nc(C)n1)CC2 | 30%*
CCOc1ccc(N(C(C)C(=O)NCc2ccco2)S(C)(=O)=O)cc1 (stereo not given) | i
CCCCOc1ccc(/C=c2\sc3ncnn3c2=O)cc1OC | i
O=C(NC[C@H]1O[C@@H](CO)[C@@H](O)[C@H]1N1CCN(c2ccc(F)cc2)CC1)c1cccc(F)c1 | i
Cc1ccc[n+](C2C(c3ccc([N+](=O)[O-])cc3)C(C#N)=C([S-])NC2(O)C2CC2)c1 (stereo not given) | 50%*
COc1ccccc1N1CCN([C@H]2[C@@H]3OC[C@@H](O3)[C@@H](NCc3ccc(-c4ccccc4)cc3)[C@@H]2O)CC1 | i
CCOc1ccc(-n2c(-c3ccco3)nc3c(cnn3-c3ccc(F)cc3)c2=O)cc1 | 33%*
CC1=NN(c2ccc(Cl)c(C(=O)O)c2)C(=O)/C1=C\c1ccc(Cl)cc1 | 48%*
CN1CCc2cc(O)c(O)cc2C(c2ccccc2)C1 (stereo not given) | i
COc1ccc(S(=O)(=O)N(CC(=O)N2CCOCC2)c2ccc(C)cc2)cc1 | i
O=C(Nc1cc(F)ccc1F)C(NS(=O)(=O)c1cccs1)c1ccccc1 (stereo not given) | i
c1ccc(CN2CC[C@H](c3nnc(-c4cccnc4)o3)C2)cc1 | 34%*
CCOC(=O)C1C(=O)C=C(c2cccs2)CC1c1ccccc1OCC (stereo not given) | i
C=C(C(=O)OC1CC2(C)C(O)CCC(=O)C2C(O)C1C(=C)C(=O)OC)C(O)CO (stereo not given) | i
CCc1[nH]c2c(CNC(=O)c3ccncc3)cc(C)cc2c1C | i
CCOc1cc(/C=C2/C(=O)N(c3ccccc3)N=C2C)ccc1O | i
CN(C)CCNC(=O)C1(O)c2ccccc2NC(=O)N1c1ccccc1 (stereo not given) | i
O=C(CSc1nnnn1-c1ccccc1)N1CCCC1 | i
Nc1cccc2c1C(=O)N(c1ccc(Cl)cc1Cl)C2=O | i
COc1ccccc1CCN1CCCC(CN(C)C(=O)Cc2cn(C)c3ccccc23)C1 (stereo not given) | i
CCC1CCCCN1CC(=O)N1CCCc2c1c(=O)oc1ccc(O)cc21 (stereo not given) | i

Compound activity from PubChem BioAssay.
